Assay results published in the supplement of paper PMC6411743.
± gives the standard deviation of the averaged measurements. The full data set covers some 6,200 targets. This sample favours those with the largest changes.

Compound: Nc1ncnc2c1ncn2[C@@H]1O[C@H](COP(=O)(O)OP(=O)(O)NP(=O)(O)O)[C@@H](O)[C@H]1O [adenylyl imidodiphosphate]
Assay: NP40-soluble protein abundance relative to vehicle (solubility fold change) (ratio); higher = more soluble protein in presence of AMP-PNP
Summary of the method: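 Crude Jurkat lysate, prepared by Dounce homogenisation, was exposed to eight concentrations from 0.1 to 10 mM for 10 min at room temperature and then 3 min at 37 °C. Solubilisation used 0.8% NP40 with benzonase for 60 min at 4 °C, followed by ultracentrifugation and TMT labelling of the supernatant for LC-MS/MS. After vsn normalisation of intensities, each value is the fold change against the detergent-processed vehicle within each replicate, across three independent experiments.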

Chain of UniProt P51114 (P51114 whole entry, one chain of several): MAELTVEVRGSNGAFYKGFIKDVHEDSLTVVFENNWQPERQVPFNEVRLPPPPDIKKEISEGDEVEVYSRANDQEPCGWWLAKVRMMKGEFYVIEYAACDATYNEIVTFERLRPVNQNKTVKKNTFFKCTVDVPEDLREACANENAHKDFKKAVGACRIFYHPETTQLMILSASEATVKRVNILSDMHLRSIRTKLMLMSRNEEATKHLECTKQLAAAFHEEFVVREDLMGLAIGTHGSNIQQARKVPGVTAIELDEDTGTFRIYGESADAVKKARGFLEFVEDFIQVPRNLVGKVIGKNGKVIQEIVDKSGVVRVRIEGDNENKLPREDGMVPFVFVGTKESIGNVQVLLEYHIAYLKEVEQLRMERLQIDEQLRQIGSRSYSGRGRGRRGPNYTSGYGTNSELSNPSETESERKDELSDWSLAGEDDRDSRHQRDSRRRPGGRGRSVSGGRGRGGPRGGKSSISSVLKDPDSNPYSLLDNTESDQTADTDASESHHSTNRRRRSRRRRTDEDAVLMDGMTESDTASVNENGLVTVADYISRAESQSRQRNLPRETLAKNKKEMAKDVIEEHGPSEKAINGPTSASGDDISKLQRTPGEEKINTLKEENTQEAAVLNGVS
Chain of UniProt O15400 (O15400 whole entry): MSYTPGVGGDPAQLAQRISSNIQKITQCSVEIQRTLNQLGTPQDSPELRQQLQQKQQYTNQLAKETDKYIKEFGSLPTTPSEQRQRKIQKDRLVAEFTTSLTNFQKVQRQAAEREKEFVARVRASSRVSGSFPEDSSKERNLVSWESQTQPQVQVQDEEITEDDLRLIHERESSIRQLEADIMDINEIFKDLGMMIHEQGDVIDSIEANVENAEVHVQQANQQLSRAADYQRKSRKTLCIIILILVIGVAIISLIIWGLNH
Chain of UniProt Q15019 (Q15019 whole entry, one chain of several): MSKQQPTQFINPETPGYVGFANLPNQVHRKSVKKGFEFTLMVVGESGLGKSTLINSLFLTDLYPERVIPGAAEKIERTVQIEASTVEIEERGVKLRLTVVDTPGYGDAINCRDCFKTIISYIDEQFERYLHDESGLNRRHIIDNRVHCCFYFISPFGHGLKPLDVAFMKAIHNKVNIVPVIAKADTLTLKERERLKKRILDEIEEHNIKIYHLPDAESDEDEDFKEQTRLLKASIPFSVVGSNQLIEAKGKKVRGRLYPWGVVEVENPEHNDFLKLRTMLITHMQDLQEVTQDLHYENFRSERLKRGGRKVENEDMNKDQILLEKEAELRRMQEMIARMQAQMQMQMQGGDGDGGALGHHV
Chain of UniProt A6NDU8 (A6NDU8 whole entry): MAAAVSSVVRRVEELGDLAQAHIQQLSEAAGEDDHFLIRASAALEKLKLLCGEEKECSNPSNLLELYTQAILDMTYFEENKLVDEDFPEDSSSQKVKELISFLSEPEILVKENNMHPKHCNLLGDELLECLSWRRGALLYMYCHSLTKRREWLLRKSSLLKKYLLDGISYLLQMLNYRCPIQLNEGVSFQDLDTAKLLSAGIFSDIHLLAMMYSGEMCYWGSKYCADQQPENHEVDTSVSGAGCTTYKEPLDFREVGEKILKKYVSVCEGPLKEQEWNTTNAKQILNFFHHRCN
Chain of UniProt O95785 (O95785 whole entry, one chain of several): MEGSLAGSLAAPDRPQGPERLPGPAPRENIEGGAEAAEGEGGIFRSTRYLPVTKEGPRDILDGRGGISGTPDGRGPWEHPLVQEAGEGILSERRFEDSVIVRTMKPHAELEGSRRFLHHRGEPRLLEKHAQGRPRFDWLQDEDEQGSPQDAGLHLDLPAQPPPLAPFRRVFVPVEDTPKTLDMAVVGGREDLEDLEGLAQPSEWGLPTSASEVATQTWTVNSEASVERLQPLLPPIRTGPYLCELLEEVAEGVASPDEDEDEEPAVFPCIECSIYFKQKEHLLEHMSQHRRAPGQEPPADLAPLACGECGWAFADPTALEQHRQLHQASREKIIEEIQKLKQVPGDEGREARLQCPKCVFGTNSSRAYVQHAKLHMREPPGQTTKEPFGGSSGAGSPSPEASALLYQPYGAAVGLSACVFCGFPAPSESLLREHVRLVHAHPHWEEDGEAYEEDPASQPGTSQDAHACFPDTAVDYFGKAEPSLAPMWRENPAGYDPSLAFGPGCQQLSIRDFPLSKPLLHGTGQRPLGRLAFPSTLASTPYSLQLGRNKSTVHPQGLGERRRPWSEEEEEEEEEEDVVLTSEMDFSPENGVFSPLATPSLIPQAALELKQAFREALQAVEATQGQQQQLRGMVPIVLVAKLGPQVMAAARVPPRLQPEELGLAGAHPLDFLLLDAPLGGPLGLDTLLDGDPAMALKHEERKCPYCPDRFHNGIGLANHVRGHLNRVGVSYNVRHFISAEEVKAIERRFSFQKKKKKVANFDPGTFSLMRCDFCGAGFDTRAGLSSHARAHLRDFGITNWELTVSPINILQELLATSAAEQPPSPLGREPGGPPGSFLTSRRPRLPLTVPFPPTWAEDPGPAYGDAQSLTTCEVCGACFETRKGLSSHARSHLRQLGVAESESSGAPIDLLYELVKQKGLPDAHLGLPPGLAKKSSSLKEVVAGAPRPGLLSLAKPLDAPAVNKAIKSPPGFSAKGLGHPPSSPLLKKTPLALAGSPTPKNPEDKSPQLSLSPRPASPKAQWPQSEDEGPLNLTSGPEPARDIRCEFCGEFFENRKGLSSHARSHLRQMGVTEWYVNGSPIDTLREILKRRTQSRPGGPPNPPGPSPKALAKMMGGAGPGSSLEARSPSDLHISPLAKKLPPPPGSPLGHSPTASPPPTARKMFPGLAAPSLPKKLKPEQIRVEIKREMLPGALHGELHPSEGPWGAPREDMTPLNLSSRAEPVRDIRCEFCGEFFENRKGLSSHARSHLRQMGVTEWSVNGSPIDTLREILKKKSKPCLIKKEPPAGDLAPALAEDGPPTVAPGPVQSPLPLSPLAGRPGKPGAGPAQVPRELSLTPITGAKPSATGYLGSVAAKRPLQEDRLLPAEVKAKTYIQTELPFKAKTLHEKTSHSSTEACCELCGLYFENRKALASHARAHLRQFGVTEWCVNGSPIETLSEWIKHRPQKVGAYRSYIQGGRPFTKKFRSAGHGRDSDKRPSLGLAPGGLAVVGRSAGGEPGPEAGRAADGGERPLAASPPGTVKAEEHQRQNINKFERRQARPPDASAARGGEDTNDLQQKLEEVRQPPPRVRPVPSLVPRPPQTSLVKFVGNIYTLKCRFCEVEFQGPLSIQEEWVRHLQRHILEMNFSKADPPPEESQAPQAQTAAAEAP
Chain of UniProt O43765 (O43765 whole entry): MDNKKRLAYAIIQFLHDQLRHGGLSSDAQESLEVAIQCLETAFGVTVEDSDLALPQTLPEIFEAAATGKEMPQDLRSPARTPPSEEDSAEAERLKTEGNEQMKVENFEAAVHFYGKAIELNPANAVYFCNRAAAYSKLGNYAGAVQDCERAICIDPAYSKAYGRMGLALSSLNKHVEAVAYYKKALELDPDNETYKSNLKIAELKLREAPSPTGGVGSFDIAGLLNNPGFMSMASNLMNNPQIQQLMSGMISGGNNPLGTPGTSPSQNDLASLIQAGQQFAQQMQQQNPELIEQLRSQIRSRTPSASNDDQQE
Chain of UniProt Q8TBC5 (Q8TBC5 whole entry, one chain of several): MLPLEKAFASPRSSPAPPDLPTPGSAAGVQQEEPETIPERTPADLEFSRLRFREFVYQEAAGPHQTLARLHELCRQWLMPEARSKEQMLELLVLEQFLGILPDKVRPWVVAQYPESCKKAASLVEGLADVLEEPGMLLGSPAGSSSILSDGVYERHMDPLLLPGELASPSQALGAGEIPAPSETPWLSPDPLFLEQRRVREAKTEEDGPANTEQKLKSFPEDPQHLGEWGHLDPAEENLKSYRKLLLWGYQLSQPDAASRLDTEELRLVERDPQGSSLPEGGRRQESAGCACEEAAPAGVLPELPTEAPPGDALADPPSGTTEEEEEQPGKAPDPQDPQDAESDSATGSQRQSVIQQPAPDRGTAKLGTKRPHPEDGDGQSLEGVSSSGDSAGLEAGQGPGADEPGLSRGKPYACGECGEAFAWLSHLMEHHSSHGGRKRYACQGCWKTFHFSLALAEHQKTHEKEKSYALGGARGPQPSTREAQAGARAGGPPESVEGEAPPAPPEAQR
Chain of UniProt P24864 (P24864 whole entry, one chain of several): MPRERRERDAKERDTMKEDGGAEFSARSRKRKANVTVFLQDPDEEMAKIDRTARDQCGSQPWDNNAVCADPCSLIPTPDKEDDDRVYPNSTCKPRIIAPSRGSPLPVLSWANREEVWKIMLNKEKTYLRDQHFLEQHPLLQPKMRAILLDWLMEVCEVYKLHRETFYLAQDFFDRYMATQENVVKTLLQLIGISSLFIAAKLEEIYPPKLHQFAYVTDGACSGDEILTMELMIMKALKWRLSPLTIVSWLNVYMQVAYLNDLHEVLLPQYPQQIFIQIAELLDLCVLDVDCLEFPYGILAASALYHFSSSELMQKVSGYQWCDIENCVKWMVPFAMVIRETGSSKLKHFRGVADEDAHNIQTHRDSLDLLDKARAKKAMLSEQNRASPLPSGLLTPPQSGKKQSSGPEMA
Chain of UniProt O95772 (O95772 whole entry, one chain of several): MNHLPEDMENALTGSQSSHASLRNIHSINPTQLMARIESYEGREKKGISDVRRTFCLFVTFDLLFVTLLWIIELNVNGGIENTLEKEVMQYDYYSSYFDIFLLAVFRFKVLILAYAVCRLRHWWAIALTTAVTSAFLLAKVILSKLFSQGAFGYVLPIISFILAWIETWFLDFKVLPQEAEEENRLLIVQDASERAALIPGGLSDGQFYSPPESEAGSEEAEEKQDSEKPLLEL
Chain of UniProt Q99933 (Q99933 whole entry, one chain of several): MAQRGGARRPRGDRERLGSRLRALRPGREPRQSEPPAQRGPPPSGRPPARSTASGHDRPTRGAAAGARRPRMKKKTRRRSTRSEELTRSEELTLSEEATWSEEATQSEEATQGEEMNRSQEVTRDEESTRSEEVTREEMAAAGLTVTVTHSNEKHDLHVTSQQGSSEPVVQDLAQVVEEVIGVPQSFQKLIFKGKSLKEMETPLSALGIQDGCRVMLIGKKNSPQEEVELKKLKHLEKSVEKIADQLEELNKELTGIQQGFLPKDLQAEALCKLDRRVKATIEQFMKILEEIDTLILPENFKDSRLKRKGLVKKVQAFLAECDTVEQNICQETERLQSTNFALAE

Target	NP40-soluble protein abundance (concentration: 1mM)	NP40-soluble protein abundance (concentration: 2mM)	NP40-soluble protein abundance (concentration: 4mM)	NP40-soluble protein abundance (concentration: 6mM)	NP40-soluble protein abundance (concentration: 8mM)	NP40-soluble protein abundance (concentration: 10mM)
UniProt O15400|O15400-2	1.01 ± 0.059	1.04 ± 0.1	0.993 ± 0.06	0.992 ± 0.035	0.976 ± 0.039	0.957 ± 0.038
H3BRQ0|Q96CD2 (UniProt Q96CD2)	0.997 ± 0.028	0.998 ± 0.014	0.9917 ± 0.0054	1.018 ± 0.008	1 ± 0.041	0.978 ± 0.011
SGTA (UniProt O43765)	1.03 ± 0.052	1.15 ± 0.079	0.99 ± 0.03	1.01 ± 0.037	0.943 ± 0.054	1.02 ± 0.085
K7EMM8|Q49A26|Q49A26-2|Q49A26-3|Q49A26-4 (UniProt Q49A26)	1.07 ± 0.062	1.14 ± 0.1	1.16 ± 0.14	1.25 ± 0.17	1.31 ± 0.2	1.47 ± 0.3
B5MCX3|Q15019|Q15019-2 (UniProt Q15019)	1.027 ± 0.0023	0.997 ± 0.032	1.003 ± 0.0091	0.984 ± 0.026	0.98 ± 0.017	0.952 ± 0.037
B4E0Y9|Q8NBY1|Q9P289 (UniProt Q9P289)	0.999 ± 0.019	1.03 ± 0.059	1.01 ± 0.034	1.05 ± 0.036	1.01 ± 0.045	1.06 ± 0.039
J3QTA2|Q99933|Q99933-3|Q99933-4 (UniProt Q99933)	1.01 ± 0.028	1.029 ± 0.0083	0.992 ± 0.012	0.99 ± 0.03	0.965 ± 0.038	0.993 ± 0.021
J3QRS9|O43670|O43670-2|O43670-4|X6R4W8 (UniProt O43670)	1.09 ± 0.073	1.09 ± 0.087	1.15 ± 0.074	1.25 ± 0.065	1.29 ± 0.062	1.34 ± 0.1
J3KS94|J3QQK6|P02686|P02686-2 (UniProt P02686)	0.968 ± 0.054	0.993 ± 0.035	0.96 ± 0.03	0.928 ± 0.033	0.896 ± 0.013	0.903 ± 0.029
B4DXZ6|P51114 (UniProt P51114)	1.12 ± 0.029	1.17 ± 0.039	1.3 ± 0.055	1.43 ± 0.15	1.55 ± 0.2	1.62 ± 0.2
M0QXA7|O95785-3 (UniProt O95785)	1.02 ± 0.031	1.04 ± 0.029	1.06 ± 0.013	1.04 ± 0.034	1.02 ± 0.023	1.07 ± 0.032
H0YHA7|J3QQ67|Q07020|Q07020-2 (UniProt Q07020)	1.02 ± 0.038	0.9774 ± 0.0023	1.01 ± 0.086	0.9115 ± 0.0037	0.766 ± 0.042	1.04 ± 0.082
H7C5G1|Q2TAA2 (UniProt Q2TAA2)	0.995 ± 0.037	0.975 ± 0.015	0.98 ± 0.028	0.972 ± 0.016	0.965 ± 0.022	0.981 ± 0.028
C9JKL2|O95772|O95772-2|C9J3F5|C9JJ39|C9JPX5 (UniProt O95772)	1.02 ± 0.019	1.04 ± 0.036	1.01 ± 0.016	0.989 ± 0.028	0.989 ± 0.019	1 ± 0.034
L0R819 (UniProt Q9NWL6)	1.04 ± 0.017	1.03 ± 0.074	1.01 ± 0.026	0.996 ± 0.089	0.972 ± 0.055	1 ± 0.044
PSMD3 (UniProt O43242)	0.909 ± 0.031	0.865 ± 0.055	0.885 ± 0.091	0.906 ± 0.087	0.933 ± 0.11	0.915 ± 0.14
E9PJF5|G5E9I4|H0YCF7|Q9HCU9 (UniProt Q9HCU9)	1.03 ± 0.018	1.05 ± 0.04	1.01 ± 0.012	1 ± 0.016	0.989 ± 0.041	1.02 ± 0.051
CCDC85C (UniProt A6NKD9)	0.9594 ± 0.0012	1.0044 ± 0.00019	0.953 ± 0.035	0.9849 ± 0.007	0.9793 ± 0.0043	0.9704 ± 0.0054
J3KNN5|Q9UJV9 (UniProt Q9UJV9)	1.11 ± 0.029	1.1 ± 0.043	1.13 ± 0.073	1.12 ± 0.035	1.15 ± 0.053	1.22 ± 0.065
C9J2U0|I3L413|P24864|P24864-2|P24864-3 (UniProt P24864)	0.913 ± 0.0092	0.822 ± 0.076	0.935 ± 0.011	0.936 ± 0.032	0.9933 ± 0.0062	0.953 ± 0.07
F8VQE1|Q9UHB6|Q9UHB6-2 (UniProt Q9UHB6)	1.17 ± 0.073	1.28 ± 0.2	1.33 ± 0.12	1.39 ± 0.18	1.37 ± 0.17	1.58 ± 0.21
H0YIV9|O43716 (UniProt O43716+H0YIV9)	0.973 ± 0.038	1.02 ± 0.038	1.01 ± 0.03	0.988 ± 0.012	0.977 ± 0.015	0.962 ± 0.013
A0A0C4DG78|M0R3C6|Q8TBC5|Q8TBC5-2|Q8TBC5-3|Q8TBC5-4 (UniProt Q8TBC5)	1 ± 0.012	1.02 ± 0.03	0.984 ± 0.028	1.016 ± 0.003	1.002 ± 0.0089	1.02 ± 0.011
E7EQN5|P98171|P98171-2 (UniProt P98171)	0.999 ± 0.013	0.997 ± 0.05	1.02 ± 0.032	1.03 ± 0.077	1.01 ± 0.056	1.04 ± 0.023
J3KPP4|O95232 (UniProt O95232)	1.02 ± 0.036	1.06 ± 0.058	1.06 ± 0.019	1.22 ± 0.015	1.3 ± 0.039	1.51 ± 0.049
K7ER90|O75821|K7EL60 (UniProt O75821)	1.02 ± 0.075	1.1 ± 0.077	1.11 ± 0.095	1.24 ± 0.045	1.27 ± 0.074	1.42 ± 0.14
H0YKD8|P46779 (UniProt P46779)	1.05 ± 0.14	1.02 ± 0.09	1.01 ± 0.13	0.993 ± 0.071	0.919 ± 0.098	1.05 ± 0.16
H7C5A7|O14734 (UniProt O14734)	0.962 ± 0.017	0.932 ± 0.036	0.956 ± 0.013	0.984 ± 0.061	0.97 ± 0.015	0.961 ± 0.02
F8VU90|Q9NYL4|Q9NYL4-2 (UniProt Q9NYL4)	1.01 ± 0.042	1.04 ± 0.043	1.07 ± 0.062	0.997 ± 0.031	0.999 ± 0.084	0.994 ± 0.12
C5orf51 (UniProt A6NDU8)	1.04 ± 0.014	1.03 ± 0.025	1.01 ± 0.025	0.9735 ± 0.0065	0.953 ± 0.017	0.95 ± 0.05
